From PubChem BioAssay (EPA / NIEHS)
Values joined by “and” are separate entries in the source; they are usually repeats but may differ in a detail not shown here. Equal entries are not always repeated. Active and inactive are the calls of the source. How the source made its calls: active means hit-call score of the fitted dose curve at least 0.9, where 1 is the maximum; inactive means score below 0.9.

experiment: CCTE_Shafer_MEA_dev_per_network_spike_spike_percent: CCTE's Neural Network Formation Assay for Percent of Spikes in a Network Spike, Shafer Lab (AID 2284054)
Experimental: CCTE_Shafer_MEA_dev assay is conducted using Axion Biosystems 48 well microelectrode array (MEA) plates and Maestro recording system. Each well of the MEA plate contains a grid of 16 microelectrodes embedded in the culture surface. Electrically active cells, such as neurons, can be cultured over the electrodes, and electrical activity in these cells can be recorded extracellularly. The spontaneous firing of neurons is captured from each electrode on a microsecond timescale providing both temporally and spatially precise data. […] The CCTE_Shafer_MEA_dev assay uses primary cultures of rat cortical neurons. Recordings are made on days post-plating 5, 7, 9 and 12. As these cultures mature over time, neural networks develop functional activity and form cohesive networks in which electrical activity can be highly coordinated. CCTE_Shafer_MEA_dev_per_network_spike_spike_percent is 1 of 19 assay components of the CCTE_Shafer_MEA_dev assay. It measures the percent of spikes (action potential firings) in a network spike (temporally-clustered group of spikes across multiple electrodes) as the number of spikes that occur within a 0.05 s time window at the peak of a network spike divided by the total number of spikes during a recording in a microelectrode array (MEA) using Axion Biosystems Maestro 768 channel amplifier with the AxIS adaptive spike detector. To collapse across multiple recordings made on days post-plating 5, 7, 9 and 12, the trapezoidal area-under-the-curve of the component is calculated.Data from the assay component CCTE_Shafer_MEA_dev_per_network_spike_spike_percent was analyzed into 1 assay endpoint. This assay endpoint, CCTE_Shafer_MEA_dev_per_network_spike_spike_percent, was analyzed in the negative analysis fitting direction relative to DMSO as the negative control and baseline of activity. Using a type of functional reporter, gain or loss-of-signal activity can be used to understand electrical activity.
On the day prior to culture, each well was coated thoroughly with 150 uL of 0.05% polyethyleneimine (PEI, Sigma Cat P3143) in 50 mM HEPES (Sigma Cat H7523) at a pH of 8. The plate was incubated at 37C for one hour. PEI was rinsed out with 500 uL of sterile water three times. Plates were stored at 4C until the day of culture. This culture was plated at a seeding density of 1.5 x 10^5 cells/well on a 48-well MEA plate, prepared as described above. Cells were administered via a 25 uL media/laminin ([…]; Sigma Cat L2020-1MG) drop directly onto the microelectrode array, as adding the cells with the laminin results in better attachment than pre-coating with laminin. After 2 hours, an additional 475 uL of cortical media was added and the cells returned to the incubator. Exposure starts at day 0 of plating and is continued over twelve days of network development until the experiment is terminated. Cells are fed with fresh medium on DIV 5 and 9, following the recordings on those days. The entire volume of media in the well is exchanged and any vehicle or compound treatment is renewed. Complete details are found in OP-NHEERL/ISTD/SBB/TJS/2015-03-r0 (available on request, email shafer.tim@epa.gov). Measurement of the electrical activity is non-invasive, and recordings can be made from the same plate over multiple different days of the culture. In cortical neurons, this allows for the measurement of extracellular action potentials over the period during which networks form in the MEA plate.

Row | SMILES | outcome | AC50
1 | c1ccc2c(c1)ccc1ccccc12 | inactive | 
2 | CN1CCC[C@H]1c1cccnc1 | inactive | 
3 | c1ccc2c(c1)Cc1ccccc1-2 | inactive | 
4 | c1ccc2cc3c(ccc4ccccc43)cc2c1 | inactive | 
5 | CC(O)CO (stereo not given) | inactive | 
6 | OCCC(F)(F)C(F)(F)C(F)(F)C(F)(F)C(F)(F)C(F)(F)C(F)(F)C(F)(F)F | inactive | 
7 | CC1=C(/C=C/C(C)=C/C=C/C(C)=C/C(=O)O)C(C)(C)CCC1 |  | 26.9 µM (active)
8 | CC#C[C@]1(O)CC[C@H]2[C@@H]3CCC4=CC(=O)CCC4=C3[C@@H](c3ccc(N(C)C)cc3)C[C@@]21C |  | 3.55 µM (active) and 23.1 µM (active)
9 | C=C(C)C(=O)OCCC(F)(F)C(F)(F)C(F)(F)C(F)(F)C(F)(F)C(F)(F)F | inactive | 
10 | OCCC(F)(F)C(F)(F)C(F)(F)C(F)(F)C(F)(F)C(F)(F)F | inactive | 
